This is part of a sample that, as a whole, favours compounds with a hit. Of some 83,000 tested, about 20% had one in any assay.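 Results are percent growth after 48 hours of single-concentration exposure. 100 means growth as in untreated cells, lower positive values show inhibition; negative values down to -100 show cell death.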 The source made the active and inactive calls. Rule for the calls: active = growth percent below 10; inactive = the rest.
Tests used:
Experiment in all cases: NCI-60 one-dose screen, 48 h (100 = growth as untreated, 0 = no growth, -100 = all killed)
Details in all cases: 10 µM unless noted
NCI-H23 lung = tested on: NCI-H23 lung
NCI-H226 lung = tested on: NCI-H226 lung
NCI-H322M lung = tested on: NCI-H322M lung
HOP-62 NSCLC = tested on: HOP-62 NSCLC
NCI-H460 lung = tested on: NCI-H460 lung
HOP-92 NSCLC = tested on: HOP-92 NSCLC
NCI-H522 lung = tested on: NCI-H522 lung
A549/ATCC NSCLC = tested on: A549/ATCC NSCLC
786-0 renal = tested on: 786-0 renal
COLO 205 colon = tested on: COLO 205 colon

Measured: growth

CCCC[N+]1(C)CCN=C1Cc1ccccc1 (stereo not given)
inactive: NCI-H23 lung 101% | NCI-H226 lung 97.6% | NCI-H322M lung 99.9% | HOP-62 NSCLC 105% | NCI-H460 lung 110% | HOP-92 NSCLC 90.9% | NCI-H522 lung 88.5% | A549/ATCC NSCLC 87.8% | 786-0 renal 101% | COLO 205 colon 111%

Cc1[nH]c(C(=O)Nc2ccc(C(N)=O)cc2OC(C)C)c(Cl)c1Cl
inactive: NCI-H23 lung 97.6% | NCI-H226 lung 107% | NCI-H322M lung 100% | HOP-62 NSCLC 92.7% | NCI-H460 lung 85.1% | HOP-92 NSCLC 73.3% | NCI-H522 lung 91.7% | A549/ATCC NSCLC 100% | 786-0 renal 102% | COLO 205 colon 115%

CCOC(=O)c1c(NC(=S)Nc2ccc([N+](=O)[O-])cc2)sc2c1CCCCC2
inactive: NCI-H23 lung 69.4% | NCI-H226 lung 70.8% | NCI-H322M lung 83.5% | HOP-62 NSCLC 102% | NCI-H460 lung 69.7% | NCI-H522 lung 58.7% | A549/ATCC NSCLC 84.4% | 786-0 renal 92.9% | COLO 205 colon 105%
active: HOP-92 NSCLC 0.0405%

COc1nc2ccccc2cc1/C=[N+](\[O-])c1ccccc1
inactive: NCI-H23 lung 75.4% | NCI-H226 lung 69.5% | NCI-H322M lung 86.5% | HOP-62 NSCLC 80.4% | NCI-H460 lung 99.6% | HOP-92 NSCLC 64.4% | NCI-H522 lung 82.7% | A549/ATCC NSCLC 94.8% | 786-0 renal 102% | COLO 205 colon 108%

CCN1CCN(CCOc2ccc(CNc3ccc4nc(CCC5CCCCC5)[nH]c4c3)cc2)CC1
inactive: NCI-H23 lung 75.6% | NCI-H226 lung 38.9% | NCI-H322M lung 66.1% | HOP-62 NSCLC 50.4% | NCI-H460 lung 42.8% | HOP-92 NSCLC 22.4% | NCI-H522 lung 32% | A549/ATCC NSCLC 48.3%
active: 786-0 renal -11.7% | COLO 205 colon -74.3%

CC(C)(C)c1ccc(C(=O)Nc2sc3c(c2C#N)CCC(=O)C3)cc1
active: NCI-H23 lung 5.23% | NCI-H460 lung 1.59% | HOP-92 NSCLC -25% | NCI-H522 lung -22.9% | COLO 205 colon -61.8%
inactive: NCI-H226 lung 15.4% | NCI-H322M lung 86.6% | HOP-62 NSCLC 49.7% | A549/ATCC NSCLC 14.4% | 786-0 renal 17.6%

CCOC(=O)CC1CSC(N/N=C/c2ccc(O)cc2)=N1 (stereo not given)
inactive: NCI-H23 lung 102% | NCI-H226 lung 105% | NCI-H322M lung 98.6% | HOP-62 NSCLC 91% | NCI-H460 lung 112% | HOP-92 NSCLC 80.3% | NCI-H522 lung 97% | A549/ATCC NSCLC 102% | 786-0 renal 89.9% | COLO 205 colon 111%

C=CC(=O)NCc1cccc(Nc2ncc(Br)c(NCCCNC(=O)C3CCC3)n2)c1
active: NCI-H23 lung -37% | NCI-H226 lung -0.669% | NCI-H322M lung -13.1% | HOP-62 NSCLC -26.9% | NCI-H460 lung -41.9% | HOP-92 NSCLC -11.5% | NCI-H522 lung -38.8% | A549/ATCC NSCLC -9.64% | 786-0 renal -35.2% | COLO 205 colon -25.7%

OC1CSSC1Cn1cnc2c(Nc3ccc(F)c(Cl)c3)ncnc21 (stereo not given)
inactive: NCI-H23 lung 60.2% | NCI-H226 lung 87.9% | NCI-H322M lung 74.1% | HOP-62 NSCLC 93.2% | NCI-H460 lung 68.4% | HOP-92 NSCLC 137% | NCI-H522 lung 69.2% | A549/ATCC NSCLC 77.5% | 786-0 renal 108% | COLO 205 colon 111%

CN1CCN(CCCNC(=O)c2c3c(n4ccccc24)C(=O)c2ncccc2C3=O)CC1
inactive: NCI-H226 lung 33.7% | HOP-62 NSCLC 25.8% | HOP-92 NSCLC 14.9% | 786-0 renal 28.5%
active: NCI-H23 lung -24.3% | NCI-H322M lung -23.9% | NCI-H460 lung -60.1% | NCI-H522 lung -43.4% | A549/ATCC NSCLC -25.5% | COLO 205 colon -73%

O=C(Nc1ncc(Cc2ccccc2)s1)c1cc(-c2ccccc2)nc2ccccc12
inactive: NCI-H23 lung 89.3% | NCI-H226 lung 89.3% | NCI-H322M lung 99.1% | HOP-62 NSCLC 94.1% | NCI-H460 lung 101% | HOP-92 NSCLC 84.1% | NCI-H522 lung 87.6% | A549/ATCC NSCLC 98.2% | 786-0 renal 105% | COLO 205 colon 100%

CCOC(=O)c1c(C)n2c(=O)cc(C)c3c(OC(C)=O)c(OC(C)=O)cc1c32
inactive: NCI-H23 lung 75% | NCI-H226 lung 102% | NCI-H322M lung 79.9% | HOP-62 NSCLC 81.4% | NCI-H460 lung 40.8% | HOP-92 NSCLC 71.8% | NCI-H522 lung 55.3% | A549/ATCC NSCLC 79.8% | 786-0 renal 81.3% | COLO 205 colon 74.1%

COc1cc(OC)cc(C(=O)Nc2cnc(Nc3ccc(N4CCOCC4)nc3)nc2Oc2ccc(C(F)(F)F)cc2)c1
inactive: NCI-H23 lung 82% | NCI-H226 lung 39.9% | NCI-H322M lung 77.4% | HOP-62 NSCLC 43.1% | NCI-H460 lung 31.1% | HOP-92 NSCLC 86.7% | NCI-H522 lung 77.1% | A549/ATCC NSCLC 35.4% | 786-0 renal 54.8% | COLO 205 colon 83%

COC12C=C/C(=C(/C(=O)OCc3ccccn3)C(=O)CCCCCCCCC3(OC)C=C/C(=C(/C(=O)OCc4ccccn4)C(=O)CCCCCCCC1)O3)O2
inactive: HOP-62 NSCLC 20%
active: NCI-H23 lung -37.4% | NCI-H226 lung -69.4% | NCI-H322M lung -60% | NCI-H460 lung -15.5% | HOP-92 NSCLC -59% | NCI-H522 lung -12.9% | A549/ATCC NSCLC 9.81% | 786-0 renal -72.5% | COLO 205 colon -15.6%

O=C(/C=C/c1ccc(Cl)cc1)c1ccc(Nc2ccnc3cc(Cl)ccc23)cc1
inactive: NCI-H23 lung 71.1% | NCI-H226 lung 111% | NCI-H322M lung 89.6% | HOP-62 NSCLC 72.2% | NCI-H460 lung 133% | HOP-92 NSCLC 15.2% | NCI-H522 lung 88.3% | A549/ATCC NSCLC 62.7% | 786-0 renal 62.8% | COLO 205 colon 107%

O=C(Nc1cccc2c1C(=O)c1cccc(NC(=O)c3ccc(C(=O)Nc4cccc5c4C(=O)c4cccc(NC(=O)c6ccccc6)c4C5=O)cc3)c1C2=O)c1ccccc1
inactive: NCI-H23 lung 98% | NCI-H226 lung 74.1% | NCI-H322M lung 98.8% | HOP-62 NSCLC 103% | NCI-H460 lung 111% | HOP-92 NSCLC 58.4% | NCI-H522 lung 84.7% | A549/ATCC NSCLC 99.6% | 786-0 renal 109% | COLO 205 colon 111%

O=C(Nc1ncc(Cc2cc(C(F)(F)F)ccc2Cl)s1)C(=S)N1CCOCC1
inactive: NCI-H23 lung 89.8% | NCI-H226 lung 88.3% | NCI-H322M lung 94.6% | HOP-62 NSCLC 93% | NCI-H460 lung 100% | HOP-92 NSCLC 70.4% | NCI-H522 lung 74.7% | A549/ATCC NSCLC 93.8% | 786-0 renal 94.6% | COLO 205 colon 96.4%

COc1ccc(C(=O)/C=C/c2ccc(C)cc2)cc1S(N)(=O)=O
inactive: NCI-H23 lung 77.4% | NCI-H226 lung 83% | NCI-H322M lung 36.1% | HOP-62 NSCLC 78.1% | NCI-H460 lung 53.5% | HOP-92 NSCLC 41.2% | NCI-H522 lung 43.1% | A549/ATCC NSCLC 43.6% | 786-0 renal 40.8% | COLO 205 colon 95.8%

CC(C)(C)n1cc(-c2ccnc(NCCNS(=O)(=O)c3cccc4ccccc34)c2)c(-c2cccc(O)c2)n1
inactive: NCI-H23 lung 69.7% | NCI-H226 lung 75.3% | NCI-H322M lung 89.6% | HOP-62 NSCLC 88.2% | NCI-H460 lung 55.9% | HOP-92 NSCLC 64.5% | NCI-H522 lung 61.9% | A549/ATCC NSCLC 62.7% | 786-0 renal 64.3%
active: COLO 205 colon -33.1%

Cn1cc(-c2nc(-c3c[nH]c4ccncc34)cs2)c2cc(F)ccc21
inactive: NCI-H226 lung 57.9%
active: NCI-H23 lung -55.9% | NCI-H322M lung -75% | HOP-62 NSCLC -85.6% | NCI-H460 lung -70.5% | HOP-92 NSCLC -89.5% | NCI-H522 lung -66.1% | A549/ATCC NSCLC -79.6% | 786-0 renal -92.5% | COLO 205 colon -74.1%

COC(=O)c1nc(-c2ccc(C)cc2)oc1N1CCOCC1
inactive: NCI-H23 lung 106% | NCI-H226 lung 94% | NCI-H322M lung 105% | HOP-62 NSCLC 98.3% | NCI-H460 lung 100% | HOP-92 NSCLC 102% | NCI-H522 lung 90.7% | A549/ATCC NSCLC 88.4% | 786-0 renal 82.3% | COLO 205 colon 111%

O=C(COc1ccc(/C=C2\Oc3ccccc3C2=O)cc1)Nc1nccs1
active: NCI-H522 lung -30.2%
inactive: NCI-H23 lung 87.6% | NCI-H226 lung 89.8% | NCI-H322M lung 89.3% | HOP-62 NSCLC 86.8% | NCI-H460 lung 107% | HOP-92 NSCLC 34.3% | A549/ATCC NSCLC 97.5% | 786-0 renal 88.1% | COLO 205 colon 107%

COc1ccc(-c2csc(NC(=O)CSc3nc(C)cc(=O)[nH]3)n2)cc1
inactive: NCI-H23 lung 91.1% | NCI-H226 lung 111% | NCI-H322M lung 106% | HOP-62 NSCLC 118% | NCI-H460 lung 107% | HOP-92 NSCLC 95.5% | NCI-H522 lung 86.7% | A549/ATCC NSCLC 104% | 786-0 renal 102% | COLO 205 colon 116%

Cc1ccc(S(=O)(=O)N(CCC(=O)O)c2ccccc2)cc1
inactive: NCI-H23 lung 112% | NCI-H226 lung 109% | NCI-H322M lung 122% | HOP-62 NSCLC 96.2% | NCI-H460 lung 112% | HOP-92 NSCLC 102% | NCI-H522 lung 109% | A549/ATCC NSCLC 104% | 786-0 renal 94.3% | COLO 205 colon 132%

Cc1cc2c(c(C)n1)CN(C(=O)Nc1nc(-c3cncs3)ccc1N)C2
inactive: NCI-H23 lung 104% | NCI-H226 lung 107% | NCI-H322M lung 97.8% | HOP-62 NSCLC 99.6% | NCI-H460 lung 106% | HOP-92 NSCLC 90.1% | NCI-H522 lung 87.5% | A549/ATCC NSCLC 111% | 786-0 renal 102% | COLO 205 colon 110%

O=[N+]([O-])c1ccc(Oc2cccc3c(Oc4ccc([N+](=O)[O-])cc4[N+](=O)[O-])cccc23)c([N+](=O)[O-])c1
inactive: NCI-H23 lung 75.3% | NCI-H226 lung 83.9% | NCI-H322M lung 92.4% | HOP-62 NSCLC 79.6% | NCI-H460 lung 93.4% | HOP-92 NSCLC 62% | NCI-H522 lung 74.6% | A549/ATCC NSCLC 83% | 786-0 renal 108% | COLO 205 colon 102%

C=C(C)[C@@H]1CC[C@]2(C#N)CC[C@]3(C)[C@H](CC[C@@H]4[C@@]5(C)CCCNC(C)(C)[C@@H]5CC[C@]43C)[C@@H]12
active: COLO 205 colon -67.8%
inactive: NCI-H23 lung 82.7% | NCI-H226 lung 96.6% | NCI-H322M lung 88.7% | HOP-62 NSCLC 113% | NCI-H460 lung 11.1% | HOP-92 NSCLC 51% | NCI-H522 lung 91.5% | A549/ATCC NSCLC 73.2% | 786-0 renal 84.5%

From PubChem BioAssay (NCI)
